Measurements: PubChem BioAssay (NCATS)
Several values for one entry are separate records, joined by “and”; a condition that tells them apart may be missing. Equal values may be shown once. Records with an inconclusive call do not appear. Values without a mark were called inactive. Activity calls are given as the source filed them. Calls follow the shape of the dose curve; as a rule, active = well fitted cell-killing curve with a large enough effect; inconclusive = small, poorly fitted or top-dose-only effect; inactive = no such curve, though single readings can be large or run the other way.

Assay: qHTS of pediatric cancer cell lines to identify multiple opportunities for drug repurposing: Primary screen for SK-N-MC cells (AID 1347093);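 as to activity change, negative = cytotoxic: plate controls were DMSO neutral control for no effect and bortezomib for full effect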
Settings: SK-N-MC viability, CellTiter-Glo luminescence, 48 h; series mostly up to 46 µM; activity change, negative = cytotoxic: at the top concentration
Summary of the method: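 Metabolically active cells were quantified by ATP-dependent luminescence (CellTiter-Glo, 15 min at room temperature) following 48 h treatment. Cells had been plated at 500-1,000 per well and settled for 5 h beforehand.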
Potency is read from the fitted curve at half-maximal effect.

| SMILES | Potency | activity change, negative = cytotoxic [%] |
| --- | --- | --- |
| COC(=O)C1=C(C)NC(C)=C(C(=O)OC(C)C)C1c1cccc2nonc12 (centres undefined) | 2.64 µM (active) |  |
| CC1(C)NC(=O)N(c2ccc([N+](=O)[O-])c(C(F)(F)F)c2)C1=O |  | -8.84 |
| CC(C)(S)[C@@H](N)C(=O)O |  | 44.3 |
| Cc1ncc([N+](=O)[O-])n1CC(C)O (centres undefined) | inactive |  |
| COc1cc2c(cc1OC)C1CC(=O)C(CC(C)C)CN1CC2 (centres undefined) |  | 5.06 |
| NS(=O)(=O)c1cc(C(=O)O)c(NCc2ccco2)cc1Cl |  | -27.3 |
| COc1ccccc1N1CCN(CCN(C(=O)C2CCCCC2)c2ccccn2)CC1 |  | 2.13 |
| Cc1cc(=O)oc2cc(O)ccc12 | inactive |  |
| CNC[C@@H](O)[C@@H](O)[C@H](O)[C@H](O)CO | 23.5 µM (active) |  |
| c1cnc2cc3c(cc2n1)C1CNCC3C1 | 4.69 µM (active) |  |
| CCOC(=O)c1c(C)n(C)c2ccc(O)cc12 | inactive |  |
| CCOc1cc(CC(=O)N[C@@H](CC(C)C)c2ccccc2N2CCCCC2)ccc1C(=O)O | 4.69 µM (active) |  |
| CC1Cc2ccccc2N1NC(=O)c1ccc(Cl)c(S(N)(=O)=O)c1 (centres undefined) | inactive |  |
| O=C(OC1C[C@H]2CC[C@@H](C1)[N+]21CCCC1)C(O)(c1ccccc1)c1ccccc1 (some centres undefined) | 14.8 µM (active) |  |
| CCCCC(CC)COC(=O)C(C#N)=C(c1ccccc1)c1ccccc1 (centres undefined) | 16.8 µM (active) and 7.43 µM (active) |  |
| NNc1nncc2ccccc12 | inactive |  |
| Oc1ccc(OCc2ccccc2)cc1 |  | -11.7 |
| Cc1cc(C2CCCCC2)n(O)c(=O)c1 | 750 nM (active) and 1.18 µM (active) |  |
| COc1ccc2cc([C@H](C)C(=O)O)ccc2c1 |  | -0.229 |
